Inconclusive results are not listed. The source made the active and inactive calls. Unless noted, calls come from the whole dose curve.
Columns and labels:
[1] = qHTS assay to identify small molecule antagonists of the sonic hedgehog signaling (Shh) pathway (AID 1259369); conditions: NIH/3T3 Gli1-Luc reporter, Shh antagonist, luminescence 24 h; series mostly up to 92.4 µM; note: nearly all actives have a fitted effect of over 45% in size
In short: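 Screening used 3T3Gli1-Luc cells at 2,000 per well, compounds delivered in DMSO, and conditioned medium as agonist stimulus; plates incubated 24hr at 37 C and 5% CO2 before a 30min luciferase step.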

[2] = target: Estrogen receptor beta (Homo sapiens) (UniProt Q92731); assay: qHTS assay to identify small molecule agonists of the estrogen receptor beta (ER-beta) signaling pathway (AID 1259377; active = well fitted activation curve with a large enough effect in the signal ratio in the repeat runs, not every such curve was filed as active; the % refers to the signal ratio); conditions: ER-beta-UAS-bla HEK293T, beta-lactamase FRET ratio, 16 h; series mostly up to 92.4 µM
In short: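 ER-beta-UAS-bla HEK293T cells in medium with 2% charcoal-stripped FBS were exposed to compounds for 16 h at 37C. Beta-lactamase reporter activity was read as fluorescence after 2 h with LiveBLAzer B/G FRET substrate at room temperature.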

[3] = target: Estrogen receptor beta (Homo sapiens) (UniProt Q92731); assay: qHTS assay to identify small molecule antagonists of the estrogen receptor beta (ER-beta) signaling pathway (AID 1259378; active = well fitted inhibition curve with a large enough effect in the signal ratio in the repeat runs, not every such curve was filed as active; the % refers to the signal ratio); conditions: ER-beta-UAS-bla HEK293T, beta-lactamase FRET ratio, 16 h; series mostly up to 92.4 µM
In short: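 ER-beta-UAS-bla HEK293T cells in 2% charcoal-stripped FBS medium treated with compound plus 1nM final 17-beta-estradiol for 16 hr at 37C. Beta-lactamase reporter read by FRET substrate fluorescence after 2 hours at room temperature.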

[4] = qHTS assay to identify small molecule agonists of the estrogen receptor beta (ER-beta) signaling pathway - cell viability counter screen (AID 1259380; active = well fitted curve in the direction sought with a large enough effect in the repeat runs; an effect the other way counts as inactive or inconclusive; note: nearly all actives have a fitted effect of over 30% in size); conditions: ER-beta-bla HEK293T viability, CellTiter-Glo luminescence, 16 h; series mostly up to 92.4 µM
In short: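 Viability of ER-beta-UAS-bla HEK293T cells was determined by CellTiter-Glo luminescence following 16 hr treatment with test compounds at 37C.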

[5] = qHTS assay to identify small molecule antagonists of the estrogen receptor beta (ER-beta) signaling pathway - cell viability counter screen (AID 1259382; active = well fitted curve in the direction sought with a large enough effect in the repeat runs; an effect the other way counts as inactive or inconclusive; note: nearly all actives have a fitted effect of over 55% in size); conditions: ER-beta-UAS-bla HEK293T viability, CellTiter-Glo luminescence, 16 h; series mostly up to 92.4 µM
In short: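 Tox21 10K library tested in qHTS format on ER-beta-bla HEK293T cells stimulated with 1nM E2; 16 hr treatment at 37C. Same-well CellTiter-Glo luminescence served as the cell viability measure.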

[6] = target: Thyrotropin receptor (Homo sapiens) (UniProt P16473); assay: qHTS assay to identify small molecule antagonists of the thyroid stimulating hormone receptor (TSHR) signaling pathway (AID 1259385); conditions: TSHR-HEK293 cAMP HTRF, TSH-stimulated antagonist mode; series mostly up to 92.4 µM; note: nearly all actives have a fitted effect of over 20% in size
In short: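 TSHR-HEK293 cells (800/well) plated 18 h, then compounds with Ro20-1724 and TSH at 1.5 ng/mL final, 30 min at room temperature. cAMP quantified by HTRF (cAMP-d2/anti-cAMP-cryptate, 1 h); 15 concentrations in triplicate.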

[7] = qHTS assay to identify small molecule agonists of the estrogen receptor alpha (ER-alpha) signaling pathway in the presence of an antagonist - cell viability counter screen (AID 1259386; active = well fitted curve in the direction sought with a large enough effect in the repeat runs; an effect the other way counts as inactive or inconclusive;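 note: cells exposed to compounds for 22 h at 37 °C before the viability read; nearly all actives have a fitted effect of over 30% in size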); conditions: VM7Luc4E2 viability, CellTiter-Fluor fluorescence, 22 h; series mostly up to 92.4 µM
In short: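 Fluorescent CellTiter-Fluor viability signal from VM7Luc4E2 cells, with the reagent added during the final hour of a 22hr compound exposure at 37C in the presence of 10.0nM ICI-182,780.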

[8] = target: Progesterone receptor (Homo sapiens) (UniProt P06401); assay: qHTS assay to identify small molecule agonists of the progesterone receptor (PR) signaling pathway (AID 1346784); conditions: PR-UAS-bla HEK293T, beta-lactamase FRET ratio, 16 h; series mostly up to 92.4 µM; note: nearly all actives have a fitted effect of over 30% in size
In short: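 PR-UAS-bla HEK 293T cells (beta-lactamase reporter under UAS) in 2% charcoal-stripped FBS, dosed with 23 nL compound after 6 hr, incubated 16hr at 37C. LiveBLAzer B/G FRET substrate added, fluorescence read after 2 hours.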

[9] = target: Progesterone receptor (Homo sapiens) (UniProt P06401); assay: qHTS assay to identify small molecule antagonists of the progesterone receptor (PR) signaling pathway (AID 1346795; active = well fitted inhibition curve with a large enough effect in the signal ratio in the repeat runs, not every such curve was filed as active; the % refers to the signal ratio); conditions: PR-UAS-bla HEK293T, beta-lactamase FRET ratio, 16 h; series mostly up to 92.4 µM
In short: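 PR-UAS-bla HEK293T cells with beta-lactamase reporter under UAS control, in 2% charcoal-stripped FBS, treated with compounds plus 1 nM promegestone (R5020, final) for 16 hr at 37C. Read-out: FRET beta-lactamase substrate fluorescence after 2 hr at room temperature.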

[10] = qHTS assay to identify small molecule antagonists of the progesterone receptor (PR) signaling pathway - cell viability counter screen (AID 1346798; active = well fitted curve in the direction sought with a large enough effect in the repeat runs; an effect the other way counts as inactive or inconclusive; note: nearly all actives have a fitted effect of over 50% in size); conditions: PR-UAS-bla HEK293T viability, CellTiter-Glo luminescence, 16 h; series mostly up to 92.4 µM
In short: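 PR-UAS-bla HEK293T cells, 3,000/well in 2% charcoal-stripped FBS medium, dosed with compounds plus R5020 agonist and incubated 16 h at 37C. Viability then measured in the same wells by CellTiter-Glo luminescence after 30 min at RT.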

[11] = qHTS assay to identify small molecule agonists of the progesterone receptor (PR) signaling pathway - cell viability counter screen (AID 1346799); conditions: PR-UAS-bla HEK293T viability, CellTiter-Glo luminescence, 16 h; series mostly up to 92.4 µM; note: nearly all actives have a fitted effect of over 45% in size
In short: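 Counter screen in the PR-UAS-bla HEK293T wells (2% charcoal-stripped FBS, 16 h compound exposure at 37 C) after the bla read. CellTiter-Glo added, 30 min at room temperature, luminescence read as cell viability.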

[12] = qHTS assay to identify small molecule antagonists of the TGF-beta/Smad signaling pathway - cell viability counter screen (AID 1346824; active = well fitted curve in the direction sought with a large enough effect in the repeat runs; an effect the other way counts as inactive or inconclusive; note: nearly all actives have a fitted effect of over 50% in size); conditions: SBE-bla HEK293T viability, CellTiter-Glo luminescence; series mostly up to 76.8 µM
In short: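 SBE-bla HEK 293T cells, incubated overnight, then compound plus 0.25 ng/mL TGF-beta1 (stock added) for 5 hr at 37 C. Viability was read in the same wells by CellTiter-Glo luminescence after 30 min at room temperature.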

[13] = qHTS assay to identify small molecule agonists of the TGF-beta/Smad signaling pathway - cell viability counter screen (AID 1346829; active = well fitted curve in the direction sought with a large enough effect in the repeat runs; an effect the other way counts as inactive or inconclusive; note: top concentration of the series differs between compounds; nearly all actives have a fitted effect of over 45% in size); conditions: SBE-bla HEK293T viability, CellTiter-Glo luminescence, 5 h; series mostly up to 76.8 µM
In short: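 CellTiter-Glo luminescence readout; SBE-bla HEK 293T cells, overnight plating, compound 5 hr at 37 C/5% CO2, then bla substrate 2 hr RT, then CellTiter-Glo 30 min RT.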

[14] = qHTS assay to identify small molecule agonists of the TGF-beta/Smad signaling pathway (AID 1346859; active = well fitted activation curve with a large enough effect in the signal ratio in the repeat runs, not every such curve was filed as active; the % refers to the signal ratio); conditions: SBE-bla HEK293T, TGF-beta/Smad beta-lactamase reporter, 5 h; series mostly up to 76.8 µM
In short: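 SBE-bla HEK293T cells plated overnight, then compound exposure for 5 h at 37 C. Beta-lactamase reporter read with LiveBLAzer B/G FRET substrate after 2 h at room temperature, fluorescence at 405 nm excitation, 460/530 nm emission.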

[15] = target: Thyrotropin-releasing hormone receptor (Homo sapiens) (UniProt P34981); assay: qHTS assay to identify small molecule antagonists of the thyrotropin-releasing hormone receptor (TRHR) signaling pathway (AID 1346877; active = well fitted inhibition curve with a large enough effect in the repeat runs, not every such curve was filed as active); conditions: TRHR-HEK293, TRH-induced calcium fluorescence, antagonist mode; series mostly up to 51.3 µM
In short: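 In this cell-based calcium flux format, HEK293 cells expressing TRHR received test compound for 5 min before the agonist TRH (1 nM final). Dye loading lasted 2 h at 37 °C.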

[16] = target: Thyrotropin-releasing hormone receptor (Homo sapiens) (UniProt P34981); assay: qHTS assay to identify small molecule agonists of the thyrotropin-releasing hormone receptor (TRHR) signaling pathway (AID 1346891); conditions: TRHR-HEK293 calcium fluorescence, agonist mode; series mostly up to 57.6 µM
In short: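 HEK293 cells expressing TRHR plated 18 h at 37 C/5% CO2, calcium dye-loaded 2 h at 37 C, then compound added (agonist mode); kinetic calcium fluorescence read 3 min at 1 s intervals; 15 concentrations in triplicate.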

[17] = qHTS assay to identify small molecule agonists of the androgen receptor (AR) signaling pathway in the presence of an antagonist - cell viability counter screen (AID 1259379; active = well fitted curve in the direction sought with a large enough effect in the repeat runs; an effect the other way counts as inactive or inconclusive;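 note: MDA-kb2 human breast cancer cells carrying an MMTV luciferase reporter; nearly all actives have a fitted effect of over 25% in size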); conditions: MDA-kb2 viability, CellTiter-Fluor, 16 h; series mostly up to 92.4 µM
In short: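 In MDA-kb2 cells (human breast carcinoma, MMTV-luciferase), compounds at 15 concentrations plus 3.0uM nilutamide; 16 hr, 37C, 0% CO2; CellTiter-Fluor fluorescence read for viability.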

[18] = target: Androgen receptor (Homo sapiens) (UniProt P10275); assay: qHTS assay to identify small molecule agonists of the androgen receptor (AR) signaling pathway in the presence of an antagonist (AID 1259381); conditions: MDA-kb2 MMTV-luciferase, AR agonist + nilutamide, 16 h; series mostly up to 42.5 µM; note: nearly all actives have a fitted effect of over 15% in size
In short: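 Here, 15-concentration compound series were pin-transferred onto MDA-kb2 MMTV-luciferase cells already dosed with nilutamide (3.0uM final). After 16hr at 37C, ONE-Glo was added and luminescence read 30min later at room temperature.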

[19] = target: Estrogen receptor (Homo sapiens) (UniProt P03372); assay: qHTS assay to identify small molecule agonists of the estrogen receptor alpha (ER-alpha) signaling pathway in the presence of an antagonist (AID 1259383); conditions: VM7Luc4E2 cells, ERE-luciferase, +ICI-182,780, 22 h; series mostly up to 92.4 µM; note: top concentration of the series differs between compounds; nearly all actives have a fitted effect of over 15% in size
In short: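 In VM7Luc4E2 cells, 4,000 per well, compounds at 15 concentrations were co-incubated 22hr at 37C with 10.0nM final ICI-182,780. Luminescence from the stably transfected 4×ERE-luciferase reporter was recorded 30min after ONE-Glo addition.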

[20] = qHTS assay to identify small molecule agonists or antagonists of the thyroid stimulating hormone receptor (TSHR) signaling pathway - wild type cell line counter screen (AID 1259384); conditions: HEK293 wild type, cAMP HTRF counter-screen; series mostly up to 92.4 µM
In short: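 Wild-type Hek293 cells, 800/well, 18 h at 37C, then compound with Ro20-1724 for 30 min RT. cAMP by HTRF (cAMP-d2/anti-cAMP cryptate), 1 h RT, fluorescence read. 15 concentrations, triplicates.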

Measured: Potency

Chain of Thyrotropin-releasing hormone receptor (Homo sapiens) (P34981 whole entry, looked up): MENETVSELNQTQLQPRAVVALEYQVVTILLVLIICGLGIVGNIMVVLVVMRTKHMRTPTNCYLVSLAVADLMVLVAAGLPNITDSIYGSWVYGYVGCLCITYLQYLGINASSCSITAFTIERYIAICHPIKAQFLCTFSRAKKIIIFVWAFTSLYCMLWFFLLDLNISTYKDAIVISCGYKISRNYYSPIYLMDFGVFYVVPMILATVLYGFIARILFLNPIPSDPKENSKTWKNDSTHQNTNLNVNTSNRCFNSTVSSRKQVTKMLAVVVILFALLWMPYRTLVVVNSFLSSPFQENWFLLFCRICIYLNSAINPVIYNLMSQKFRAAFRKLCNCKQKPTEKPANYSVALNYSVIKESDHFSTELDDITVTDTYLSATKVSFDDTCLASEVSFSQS
Chain of Estrogen receptor beta (Homo sapiens) (Q92731 whole entry, looked up): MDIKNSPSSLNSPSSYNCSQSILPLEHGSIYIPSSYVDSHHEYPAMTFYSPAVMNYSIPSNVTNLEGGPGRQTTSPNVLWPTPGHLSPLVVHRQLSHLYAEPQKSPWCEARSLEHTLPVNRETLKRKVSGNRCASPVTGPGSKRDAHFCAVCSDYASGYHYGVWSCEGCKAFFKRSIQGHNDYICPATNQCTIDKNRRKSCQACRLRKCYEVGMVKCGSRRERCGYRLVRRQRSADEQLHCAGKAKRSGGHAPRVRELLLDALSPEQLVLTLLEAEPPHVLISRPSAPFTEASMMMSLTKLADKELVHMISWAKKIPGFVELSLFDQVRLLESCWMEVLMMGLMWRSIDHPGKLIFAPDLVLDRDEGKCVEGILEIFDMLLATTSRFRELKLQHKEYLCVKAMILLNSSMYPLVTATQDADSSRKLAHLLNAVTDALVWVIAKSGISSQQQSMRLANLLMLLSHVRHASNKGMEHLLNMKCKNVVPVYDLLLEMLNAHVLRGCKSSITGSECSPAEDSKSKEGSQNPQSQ
Chain of Thyrotropin receptor (Homo sapiens) (P16473 whole entry, looked up): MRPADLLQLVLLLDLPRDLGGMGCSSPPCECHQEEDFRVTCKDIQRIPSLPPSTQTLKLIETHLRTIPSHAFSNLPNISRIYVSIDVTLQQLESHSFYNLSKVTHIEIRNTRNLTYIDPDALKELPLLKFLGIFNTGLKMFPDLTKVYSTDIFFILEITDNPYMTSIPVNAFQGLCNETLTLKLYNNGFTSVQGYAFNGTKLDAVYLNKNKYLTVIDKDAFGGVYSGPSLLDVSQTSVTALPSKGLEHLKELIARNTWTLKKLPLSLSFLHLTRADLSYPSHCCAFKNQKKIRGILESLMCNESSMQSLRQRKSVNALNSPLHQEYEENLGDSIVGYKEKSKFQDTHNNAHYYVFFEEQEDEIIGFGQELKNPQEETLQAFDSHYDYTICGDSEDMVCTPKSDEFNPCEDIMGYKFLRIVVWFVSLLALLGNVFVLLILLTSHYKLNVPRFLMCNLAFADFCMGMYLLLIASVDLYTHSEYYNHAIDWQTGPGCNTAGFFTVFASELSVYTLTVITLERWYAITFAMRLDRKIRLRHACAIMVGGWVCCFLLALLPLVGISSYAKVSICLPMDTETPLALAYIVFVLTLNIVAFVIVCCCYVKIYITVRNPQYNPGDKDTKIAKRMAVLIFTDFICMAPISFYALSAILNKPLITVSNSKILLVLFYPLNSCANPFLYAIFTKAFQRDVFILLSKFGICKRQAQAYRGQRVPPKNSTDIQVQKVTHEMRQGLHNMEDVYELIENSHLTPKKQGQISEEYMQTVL
Chain of Progesterone receptor (Homo sapiens) (P06401 whole entry, looked up): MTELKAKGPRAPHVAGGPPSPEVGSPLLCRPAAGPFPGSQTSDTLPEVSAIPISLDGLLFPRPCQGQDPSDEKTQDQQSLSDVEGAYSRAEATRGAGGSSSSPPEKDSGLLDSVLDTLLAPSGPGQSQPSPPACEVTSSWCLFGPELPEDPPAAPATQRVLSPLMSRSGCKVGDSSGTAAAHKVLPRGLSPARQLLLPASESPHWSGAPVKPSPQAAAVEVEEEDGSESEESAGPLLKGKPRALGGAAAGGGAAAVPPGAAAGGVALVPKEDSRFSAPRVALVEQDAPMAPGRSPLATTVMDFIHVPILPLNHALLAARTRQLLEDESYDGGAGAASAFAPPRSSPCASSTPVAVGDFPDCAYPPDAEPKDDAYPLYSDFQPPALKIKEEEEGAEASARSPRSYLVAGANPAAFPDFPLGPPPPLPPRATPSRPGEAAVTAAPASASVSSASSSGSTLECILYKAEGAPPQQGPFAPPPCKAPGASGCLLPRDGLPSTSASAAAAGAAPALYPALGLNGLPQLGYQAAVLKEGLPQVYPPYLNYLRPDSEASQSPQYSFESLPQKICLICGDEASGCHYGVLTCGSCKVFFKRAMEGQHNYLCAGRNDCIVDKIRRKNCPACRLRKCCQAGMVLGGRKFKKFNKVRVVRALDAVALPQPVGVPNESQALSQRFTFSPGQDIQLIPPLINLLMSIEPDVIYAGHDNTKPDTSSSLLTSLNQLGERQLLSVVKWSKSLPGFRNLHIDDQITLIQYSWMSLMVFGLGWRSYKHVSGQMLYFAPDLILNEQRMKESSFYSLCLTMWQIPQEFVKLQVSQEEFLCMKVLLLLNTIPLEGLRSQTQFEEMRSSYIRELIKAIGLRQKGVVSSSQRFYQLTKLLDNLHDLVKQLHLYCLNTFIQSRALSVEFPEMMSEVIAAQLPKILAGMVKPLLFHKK
Chain of Estrogen receptor (Homo sapiens) (P03372 whole entry, looked up): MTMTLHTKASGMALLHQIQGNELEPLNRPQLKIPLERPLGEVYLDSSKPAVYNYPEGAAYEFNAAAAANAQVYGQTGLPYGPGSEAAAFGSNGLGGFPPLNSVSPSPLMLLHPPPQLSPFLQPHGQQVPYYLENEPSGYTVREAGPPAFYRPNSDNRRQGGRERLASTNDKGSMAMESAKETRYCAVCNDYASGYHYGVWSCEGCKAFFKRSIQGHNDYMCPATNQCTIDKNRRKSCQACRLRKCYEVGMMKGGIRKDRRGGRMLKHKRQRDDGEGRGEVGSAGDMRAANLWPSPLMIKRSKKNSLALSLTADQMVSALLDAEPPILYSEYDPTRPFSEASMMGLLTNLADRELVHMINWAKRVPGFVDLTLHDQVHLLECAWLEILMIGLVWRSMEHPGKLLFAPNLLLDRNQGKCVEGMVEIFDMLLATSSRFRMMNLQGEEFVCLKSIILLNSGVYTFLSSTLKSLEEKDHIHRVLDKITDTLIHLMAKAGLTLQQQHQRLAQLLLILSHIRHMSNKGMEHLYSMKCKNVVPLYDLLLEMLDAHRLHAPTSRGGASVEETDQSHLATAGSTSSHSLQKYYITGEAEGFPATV
Chain of Androgen receptor (Homo sapiens) (P10275 whole entry, looked up): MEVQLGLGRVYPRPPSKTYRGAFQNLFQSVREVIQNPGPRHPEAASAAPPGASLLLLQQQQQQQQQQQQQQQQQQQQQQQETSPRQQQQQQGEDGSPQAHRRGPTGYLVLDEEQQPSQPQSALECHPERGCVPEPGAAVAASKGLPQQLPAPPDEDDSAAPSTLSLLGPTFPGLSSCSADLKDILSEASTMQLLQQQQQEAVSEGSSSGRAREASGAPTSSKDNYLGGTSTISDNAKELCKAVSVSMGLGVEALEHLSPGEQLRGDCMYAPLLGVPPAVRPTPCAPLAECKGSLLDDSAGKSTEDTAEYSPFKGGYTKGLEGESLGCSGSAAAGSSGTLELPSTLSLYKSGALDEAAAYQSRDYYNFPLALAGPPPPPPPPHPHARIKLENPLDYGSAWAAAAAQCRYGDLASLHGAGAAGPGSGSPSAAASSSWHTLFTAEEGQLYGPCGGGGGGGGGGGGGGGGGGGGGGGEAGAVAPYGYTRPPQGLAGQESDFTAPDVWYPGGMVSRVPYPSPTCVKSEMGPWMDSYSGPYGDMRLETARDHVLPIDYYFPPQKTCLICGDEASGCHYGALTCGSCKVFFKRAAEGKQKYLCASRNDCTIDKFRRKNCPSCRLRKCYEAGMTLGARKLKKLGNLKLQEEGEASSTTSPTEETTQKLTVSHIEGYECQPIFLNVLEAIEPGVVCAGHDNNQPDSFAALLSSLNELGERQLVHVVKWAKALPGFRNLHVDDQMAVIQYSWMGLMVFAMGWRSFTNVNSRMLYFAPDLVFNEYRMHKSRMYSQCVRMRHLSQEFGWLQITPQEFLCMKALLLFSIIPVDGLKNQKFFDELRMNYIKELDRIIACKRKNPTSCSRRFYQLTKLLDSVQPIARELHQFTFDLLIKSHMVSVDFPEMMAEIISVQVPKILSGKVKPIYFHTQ

CC(C)C(=O)OC(=O)C(C)C
not listed: [17] | [18] | [19] | [20]
inactive: all other assays above

CC(C)(C)c1ccc(-c2ccc(C(C)(C)C)cc2)cc1
not listed: [3] | [8] | [13] | [15]
inactive: all other assays above

c1ccc(CCc2ccccc2)cc1
not listed: [3] | [17] | [18] | [19]
inactive: all other assays above

C=CN1CCCCCC1=O
not listed: [13] | [17] | [18] | [19]
inactive: all other assays above

CC(=O)Oc1cccc(C)c1
not listed: [2] | [3] | [18]
inactive: all other assays above

From PubChem BioAssay (Tox21)
